Results filed as inconclusive are left out. Where a call stands in place of a potency, no number is given. Activity calls are given as the source filed them. Calls come from the whole dose curve; as a rule, active = well fitted cell-killing curve with a large enough effect in the repeat runs (not every such curve was filed as active); inconclusive = weak or mixed curves, or effect the other way; inactive = no such curve, though single readings can be large or run the other way. Residues, ends and D or L forms follow the SMILES beside them.
Potency is the fitted concentration of half-maximal effect.

A short description of the assay: qHTS assay to identify small molecule antagonists of the estrogen related receptor signaling pathway with the pleiotropic PPARgamma coactivator (PGC) from Tox21 10K library - cell viability counter screen (AID 1224840). Note: nearly all actives have a fitted effect of over 40% in size. The conditions noted are these: PGC/ERR reporter cells viability, CellTiter-Fluor, 17.5 h; series mostly up to 92.4 µM. The procedure, abridged: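 Cell viability is measured by CellTiter-Fluor fluorescence in PGC/ERR cells that receive compounds after a 6-hour attachment period and are then incubated 17.5 hours at 37 C.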
For `C[C@]12C=CC(=O)C=C1CC[C@@H]1[C@@H]2[C@@H](O)C[C@@]2(C)[C@H]1CC[C@]2(O)C(=O)CO`, the Potency entry was “inactive”.
With `CC(=O)NS(=O)(=O)c1ccc(N)cc1` the entry was “inactive”; with `Nc1ccc(C(=O)O)cc1`, “inactive”; with `O=c1cc[nH]c(=S)[nH]1`, “inactive”.
The entry for `C/C=C/c1ccc(OC)cc1` is “inactive”.
The entry for `CCCCC1C(=O)N(c2ccccc2)N(c2ccccc2)C1=O` is “inactive”; for `Cc1ccc(C)c(OCCCC(C)(C)C(=O)O)c1` it is “inactive”.
For the compound `O=C(O)CCC(=O)O`, the Potency result is “inactive”.
With `CC(=O)Nc1nnc(S(N)(=O)=O)s1` the entry was “inactive”; with `COC(=O)[C@H](Cc1ccccc1)NC(=O)[C@@H](N)CC(=O)O` (H-Asp-Phe-OMe), “inactive”.
For the compound `CCCC(CCC)C(=O)O`, the Potency result is “inactive”.
The entry for `COc1ccc2[nH]cc(CCNC(C)=O)c2c1` is “inactive”.
With `CC(=O)OCC(COC(C)=O)OC(C)=O` the entry was “inactive”; with `Cn1c(=O)c2[nH]cnc2n(C)c1=O`, “inactive”; with `Nc1ccc(S(=O)(=O)c2ccc(N)cc2)cc1`, “inactive”.
With `OC(Cn1cncn1)(Cn1cncn1)c1ccc(F)cc1F` the entry was “inactive”; with `C1N2CN3CN1CN(C2)C3`, “inactive”.
Turning to `CCCN(CCC)S(=O)(=O)c1ccc(C(=O)O)cc1`, the Potency result was “inactive”.
Regarding `NNC(=O)c1ccncc1`, the Potency result is “inactive”.
The entry for `Cn1cc[nH]c1=S` is “inactive”; for `O=C1CN(/N=C/c2ccc([N+](=O)[O-])o2)C(=O)N1` it is 54.3 µM (active); for `CCCCOC(=O)CC(CC(=O)OCCCC)(OC(C)=O)C(=O)OCCCC` it is “inactive”.
Regarding `CCCCC(CC)COC(=O)/C=C/c1ccc(OC)cc1` (centres undefined), the Potency result is “inactive”.
The entry for `CC(C)(Oc1ccc(C2CC2(Cl)Cl)cc1)C(=O)O` (centres undefined) is “inactive”.

The record behind these values is PubChem BioAssay (Tox21).
